# Laboratory results published in PubChem BioAssay (NCATS).
# Inconclusive results are not listed. Active and inactive are the calls of the source. Calls follow the shape of the dose curve; as a rule, active = well fitted inhibition curve with a large enough effect; inconclusive = small, poorly fitted or top-dose-only effect; inactive = flat fitted curve, though single readings scatter.
# Assay: qHTS profiling for inhibitors of Plasmodium falciparum proliferation (AID 504749); also: nearly all actives have a fitted effect of over 60% in size;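 as to activity, negative = inhibition: 0% = DMSO vehicle and full inhibition = artemisinin control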
# Details: P. falciparum in erythrocytes, SYBR Green DNA, 72 h; at 12.8 µM (top of the series); parasite line A
# Source text: NIH National Institute of Allergy and Infectious Diseases [NIAID] NIH Chemical Genomics Center [NCGC] MLPCN Grant: None Assay Provider: Xinzhuan Su, NIAID NCGC Assay Overview: Plasmodium falciparum is a virulent malarial parasite that kills 1-2 million people worldwide each year. Transmitted by mosquitoes, the sporozoite form of the parasite enters the blood stream to infect hepatocytes, where they become merozoites that infect red blood cells (erythrocytes). Within erythrocytes, merozoites begin a […] cycle of growth and division, after which the parasite is released to infect new red blood cells. Gametocytes, which form within erythrocytes as well, circulate in the bloodstream and are ingested by the mosquito, thereby completing the life cycle. To profile malarial isolates for differential chemical responses and to identify inhibitors of malarial growth, an assay that measures P. falciparum growth and replication within erythrocytes was employed. This assay uses a DNA binding fluorescent dye (SYBR Green) to detect parasite DNA following cell lysis. Because mature erythrocytes lack DNA, only Plasmodium-derived DNA is detected.
# NCGC Assay Protocol Summary: The SYBR Green viability assay was adapted from a method described previously (Plouffe et al., 2008). For screening 3 ul culture medium was dispensed into 1536 well black clear bottom plates (Aurora Biotechnologies) using a Multidrop Combi (Thermo Fisher Scientific Inc.), 23 nL compounds in DMSO were added by a pin tool (Kalypsys), and 5 ul of erythrocytes infected with P. falciparum (0.3% parasitemia, 2.5% hematocrit final concentration) were added. The plates were incubated at 37 C in a humidified incubator in 5% CO2 for 72 h, and 2 ul lysis buffer (20 mM Tris HCl, 10 mM EDTA, 0.16% saponin, 1.6% triton X, 10X SYBR Green I supplied as 10,000X […] by Invitrogen) was added to each well. The plates were mixed for 25 sec with gentle shaking and incubated overnight at room temperature in the dark. The following morning, fluorescence intensity at 485(14) nm excitation and 535(25) nm emission wavelengths was measured on an EnVision (Perkin Elmer) plate reader. Plate reads were normalized relative to the control inhibitor (0.29 uM artemisinin) and vehicle (DMSO) wells present on each plate and then corrected by an algorithm using vehicle-only control plates at the beginning and end of the compound plate stack.
# Potency is read from the fitted curve at half-maximal effect.
row,SMILES,"activity, negative = inhibition"
1,O=C(O)c1ccccc1-c1c2cc(Br)c(=O)cc-2oc2[c]([Hg])c(O)c(Br)cc12,23.4% (inactive)

# Same assay, conditions: P. falciparum in erythrocytes, SYBR Green DNA, 72 h; at 12.8 µM (top of the series); parasite line B
row,SMILES,"activity, negative = inhibition"
1,O=C(O)c1ccccc1-c1c2cc(Br)c(=O)cc-2oc2[c]([Hg])c(O)c(Br)cc12,5.61% (inactive)

# Same assay, conditions: P. falciparum in erythrocytes, SYBR Green DNA, 72 h; at 28.7 µM (top of the series); parasite line A
row,SMILES,"activity, negative = inhibition"
1,CCN(CC)CCO[C@H]1CC[C@@]2(C)C(=CC[C@@H]3[C@H]2CC[C@]2(C)C(=O)CC[C@H]32)C1,-0.0219% (inactive)
2,C[N+](C)(C)CC(=O)[O-],11.4% (inactive)
3,CO[C@H]1[C@@H](O)CC(OC2[C@@H](O)CC(OC3[C@@H](O)C[C@H](OC4CC[C@@]5(C)C(CCC6C5CC(O)[C@]5(C)[C@H](C7=CC(=O)OC7)CCC65O)C4)O[C@@H]3C)O[C@@H]2C)O[C@@H]1C (stereo partly specified),-4.67% (inactive)
4,CCN1C[C@]2(COC)[C@H](O)C[C@H](OC)[C@]34C1C([C@H](OC)[C@H]23)[C@]1(OC(C)=O)C2[C@@H](OC(=O)c3ccccc3)C(O)(C[C@H]24)[C@@H](OC)[C@@H]1O,-2.64% (inactive)

# Same assay, conditions: P. falciparum in erythrocytes, SYBR Green DNA, 72 h; at 28.7 µM (top of the series); parasite line B
row,SMILES,"activity, negative = inhibition"
1,CCN(CC)CCO[C@H]1CC[C@@]2(C)C(=CC[C@@H]3[C@H]2CC[C@]2(C)C(=O)CC[C@H]32)C1,10.7% (inactive)
2,C[N+](C)(C)CC(=O)[O-],8.81% (inactive)
3,CO[C@H]1[C@@H](O)CC(OC2[C@@H](O)CC(OC3[C@@H](O)C[C@H](OC4CC[C@@]5(C)C(CCC6C5CC(O)[C@]5(C)[C@H](C7=CC(=O)OC7)CCC65O)C4)O[C@@H]3C)O[C@@H]2C)O[C@@H]1C (stereo partly specified),10.4% (inactive)
4,CCN1C[C@]2(COC)[C@H](O)C[C@H](OC)[C@]34C1C([C@H](OC)[C@H]23)[C@]1(OC(C)=O)C2[C@@H](OC(=O)c3ccccc3)C(O)(C[C@H]24)[C@@H](OC)[C@@H]1O,-26.7% (inactive)

# Same assay, conditions: P. falciparum in erythrocytes, SYBR Green DNA, 72 h; parasite line A
row,SMILES,Potency
1,CCCCCCCCCC[N+](C)(C)CCCCCCCCCC,5.01 µM (active)
2,CC(C)[C@@]1(NC(=O)[C@H]2CC3c4cccc5[nH]cc(c45)C[C@H]3N(C)C2)O[C@@]2(O)C3CCCN3C(=O)[C@@H](Cc3ccccc3)N2C1=O (stereo partly specified),6.31 µM (active)
3,Oc1cc[c]([Hg][Cl])cc1,7.94 µM (active)

# Same assay, conditions: P. falciparum in erythrocytes, SYBR Green DNA, 72 h; parasite line B
row,SMILES,Potency
1,CCCCCCCCCC[N+](C)(C)CCCCCCCCCC,6.31 µM (active)
2,CC(C)[C@@]1(NC(=O)[C@H]2CC3c4cccc5[nH]cc(c45)C[C@H]3N(C)C2)O[C@@]2(O)C3CCCN3C(=O)[C@@H](Cc3ccccc3)N2C1=O (stereo partly specified),5.01 µM (active)
3,Oc1cc[c]([Hg][Cl])cc1,10 µM (active)
